For assay [1], the system named is Vero E6 infected with SARS-CoV-2. The assay is described as follows: morphology score (similarity to uninfected cells); higher = more like uninfected cells. The note with it: 24 h.
The test system is the same in assay [2]. Briefly: SARS-CoV-2 infection rate relative to infected DMSO; higher = more infection, active = 60 or less. The note with it: 24 h.

Molecules are shown by their SMILES.

Compound `CN(C)CCc1c[nH]c2ccc(CS(=O)(=O)N3CCCC3)cc12` [almotriptan] (10 µM) registered a morphology score in assay [1] of 0.00995. For the same compound, the SARS-CoV-2 infection rate in assay [2] was 110% (inactive).

`O=C(O)/C=C/c1ccc(O)cc1` [naringeninic-acid] (10 µM) displayed a morphology score in assay [1] of 0.0231. In addition, the SARS-CoV-2 infection rate in assay [2] was 102% (inactive).

`CCn1cnc(C(=O)NC)c1C(=O)NC` [ethimizol] (10 µM): the morphology score in assay [1] worked out at 0.114. The SARS-CoV-2 infection rate in assay [2] was 96.5% (inactive).

As to `CCCCCCCCC(=O)N[C@H](CN1CCCC1)[C@H](O)c1ccc2c(c1)OCCO2` (10 µM), in assay [1], the morphology score is 0.393. Besides, in assay [2], the SARS-CoV-2 infection rate was 71.5% (inactive).

As for `COc1cc(N)c(Cl)cc1C(=O)OCCCN1CCCCC1` (10 µM), the morphology score in assay [1] was 0.0833. For the same compound, in assay [2], the SARS-CoV-2 infection rate was 100% (inactive).
